Measured values as given in PMC3404119, “Topology and Dynamics of the Zebrafish Segmentation Clock Core Circuit”.

Key:
Her1-GFP homodimer = biological target: T1, Her1-GFP homodimer (zebrafish (Danio rerio), UniProt Q90463 1-328); assay: MITOMI; PPARgamma-mCherry co-present (non-interacting control); TnT SP6 wheat germ expression extract on MITOMI chip, 3 h at room temperature; salt and pH not stated; PBS used for washing; high values mean tight binding; details: protein: ivt; tags: C-terminal GFP; chain copies: 2; label: Cy5; dsDNA, one strand shown
T1 sequence: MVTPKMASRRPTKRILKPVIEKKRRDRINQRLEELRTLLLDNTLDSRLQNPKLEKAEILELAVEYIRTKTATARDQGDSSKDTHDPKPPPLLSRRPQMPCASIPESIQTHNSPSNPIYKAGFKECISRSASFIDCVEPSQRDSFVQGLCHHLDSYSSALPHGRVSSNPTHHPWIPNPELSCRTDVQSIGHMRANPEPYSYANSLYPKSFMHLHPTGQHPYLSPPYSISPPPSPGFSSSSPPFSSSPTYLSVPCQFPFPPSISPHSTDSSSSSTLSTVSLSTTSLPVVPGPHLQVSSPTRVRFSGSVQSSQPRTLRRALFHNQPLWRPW

[1] = biological target: T2, Her7 (coupled to chip, Fig 2D);Hes6-mCherry (zebrafish (Danio rerio);zebrafish …, UniProt Q9I9K1;Q6P0J1 1-206;1-226, |); assay: MITOMI; Her7:Hes6 heterodimer, Her7 coupled to chip and Hes6-mCherry in solution; TnT SP6 wheat germ expression extract on MITOMI chip, 3 h at room temperature; salt and pH not stated; PBS used for washing; high values mean tight binding; details: protein: ivt;ivt; copies: 1;1; label: Cy5; dsDNA, one strand shown
T2 sequence 1: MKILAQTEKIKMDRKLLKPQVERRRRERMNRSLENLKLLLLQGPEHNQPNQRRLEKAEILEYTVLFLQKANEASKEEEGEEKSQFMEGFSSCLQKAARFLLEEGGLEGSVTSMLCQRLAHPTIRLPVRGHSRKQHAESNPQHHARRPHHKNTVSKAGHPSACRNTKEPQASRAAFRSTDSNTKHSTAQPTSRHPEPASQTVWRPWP
T2 sequence 2: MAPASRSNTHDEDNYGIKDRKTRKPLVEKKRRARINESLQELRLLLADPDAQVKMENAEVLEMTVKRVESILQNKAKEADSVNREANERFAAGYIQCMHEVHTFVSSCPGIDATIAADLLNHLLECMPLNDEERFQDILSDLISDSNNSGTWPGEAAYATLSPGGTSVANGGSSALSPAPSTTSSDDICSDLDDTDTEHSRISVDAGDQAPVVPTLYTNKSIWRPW

Sequence	binding signal (Her1-GFP homodimer)	binding signal [1]
GTTCTCGTGTTT	0.0171 ± 0.0014 relative affinity (strongest site = 1)	0.0265 ± 0.0016 relative affinity (strongest site = 1)
GGTCGCGTGTGC	0.181 ± 0.0115 relative affinity (strongest site = 1)	0.182 ± 0.00317 relative affinity (strongest site = 1)
TCCCACGGGATT	0.0209 ± 0.00257 relative affinity (strongest site = 1)	0.0207 ± 0.00168 relative affinity (strongest site = 1)
GTTCACGTGTGC	0.0341 ± 0.00138 relative affinity (strongest site = 1)	0.102 ± 0.00486 relative affinity (strongest site = 1)
CTCCACGTGCCC	0.269 ± 0.00665 relative affinity (strongest site = 1)	0.297 ± 0.00926 relative affinity (strongest site = 1)
CAGCGCGTGTGC	0.057 ± 0.0015 relative affinity (strongest site = 1)	0.179 ± 0.00225 relative affinity (strongest site = 1)
TGCCGCGTGCAC	0.033 ± 0.00214 relative affinity (strongest site = 1)	0.163 ± 0.00188 relative affinity (strongest site = 1)
TGCCGCGTGCCG	0.216 ± 0.0104 relative affinity (strongest site = 1)	0.369 ± 0.00323 relative affinity (strongest site = 1)
AAACACGAGCCA	0.0562 ± 0.00247 relative affinity (strongest site = 1)	0.208 ± 0.00306 relative affinity (strongest site = 1)
CGACACGCGGTG	0.0408 ± 0.00225 relative affinity (strongest site = 1)	0.0849 ± 0.00174 relative affinity (strongest site = 1)
AGCCACGTGGCT	0.57 ± 0.0193 relative affinity (strongest site = 1)	0.347 ± 0.00813 relative affinity (strongest site = 1)
AAGCACGTGATC	0.0423 ± 0.00127 relative affinity (strongest site = 1)	0.0912 ± 0.0018 relative affinity (strongest site = 1)
GGGCGCGTGCCG	0.576 ± 0.0101 relative affinity (strongest site = 1)	0.748 ± 0.021 relative affinity (strongest site = 1)
GTTCGCGTGTGC	0.0452 ± 0.00123 relative affinity (strongest site = 1)	0.1 ± 0.00206 relative affinity (strongest site = 1)
CGGCGCGTGCCA	0.73 ± 0.0316 relative affinity (strongest site = 1)	0.959 ± 0.0356 relative affinity (strongest site = 1)
CTGCTCGTGCTT	0.0197 ± 0.00116 relative affinity (strongest site = 1)	0.103 ± 0.00315 relative affinity (strongest site = 1)
AGGCGCGTGGTG	0.077 ± 0.00506 relative affinity (strongest site = 1)	0.157 ± 0.00403 relative affinity (strongest site = 1)
TGGCACGTGTCC	1 ± 0.0321 relative affinity (strongest site = 1)	1 ± 0.0512 relative affinity (strongest site = 1)
TGTCGCGTGCCA	0.597 ± 0.0246 relative affinity (strongest site = 1)	0.531 ± 0.00964 relative affinity (strongest site = 1)
CCGCGCGTGCCA	0.279 ± 0.0129 relative affinity (strongest site = 1)	0.516 ± 0.0179 relative affinity (strongest site = 1)
GCCCACGCGCCG	0.119 ± 0.00729 relative affinity (strongest site = 1)	0.168 ± 0.00251 relative affinity (strongest site = 1)
ATCCACGTGTCC	0.303 ± 0.0145 relative affinity (strongest site = 1)	0.256 ± 0.00386 relative affinity (strongest site = 1)

Sequence	binding signal (Her1-GFP homodimer)	binding signal [1]
TTGCACGTGTAC	0.0556 ± 0.0021 relative affinity (strongest site = 1)	0.178 ± 0.00237 relative affinity (strongest site = 1)
TTCCACGGGTCT	0.0411 ± 0.00212 relative affinity (strongest site = 1)	0.0587 ± 0.00207 relative affinity (strongest site = 1)
AGACACGCGCTA	0.118 ± 0.00385 relative affinity (strongest site = 1)	0.2749 ± 0.00267 relative affinity (strongest site = 1)
CATCACGTGAAA	0.018 ± 0.00636 relative affinity (strongest site = 1)	0.0344 ± 0.00348 relative affinity (strongest site = 1)
TTCCACGAGAAA	0.0129 ± 0.000672 relative affinity (strongest site = 1)	0.0286 ± 0.00127 relative affinity (strongest site = 1)
ATACACAGTGCGC	0.0128 ± 0.000425 relative affinity (strongest site = 1)	0.0208 ± 0.0021 relative affinity (strongest site = 1)
CTGCACGTGCAT	0.0391 ± 0.00232 relative affinity (strongest site = 1)	0.158 ± 0.00223 relative affinity (strongest site = 1)
GCGCTCGTGCGC	0.0291 ± 0.00508 relative affinity (strongest site = 1)	0.0861 ± 0.00202 relative affinity (strongest site = 1)
CAGCACGTGTCT	0.456 ± 0.0098 relative affinity (strongest site = 1)	0.679 ± 0.014 relative affinity (strongest site = 1)
GCCCACGGGCCC	0.144 ± 0.0313 relative affinity (strongest site = 1)	0.0279 ± 0.00171 relative affinity (strongest site = 1)
GGGCACGTGCGC	0.406 ± 0.00899 relative affinity (strongest site = 1)	0.542 ± 0.0166 relative affinity (strongest site = 1)
CTCCTCGTGTTG	0.0177 ± 0.000557 relative affinity (strongest site = 1)	0.0605 ± 0.00276 relative affinity (strongest site = 1)
TGACGCGTGTGA	0.118 ± 0.00595 relative affinity (strongest site = 1)	0.387 ± 0.0053 relative affinity (strongest site = 1)
CAACACGGGGTG	0.026 ± 0.00978 relative affinity (strongest site = 1)	0.0311 ± 0.0032 relative affinity (strongest site = 1)
CAGCGCGTGCCT	0.227 ± 0.0107 relative affinity (strongest site = 1)	0.4636 ± 0.00426 relative affinity (strongest site = 1)
TTGCTCGTGCTT	0.0235 ± 0.00192 relative affinity (strongest site = 1)	0.109 ± 0.00195 relative affinity (strongest site = 1)
TCACACCTGTGCAG		0.02 ± 0.00133 relative affinity (strongest site = 1)
AGCCTCGTGTAA	0.0363 ± 0.00627 relative affinity (strongest site = 1)	0.0516 ± 0.00244 relative affinity (strongest site = 1)
GTACACGTGGCG	0.237 ± 0.00793 relative affinity (strongest site = 1)	0.275 ± 0.00281 relative affinity (strongest site = 1)
TATCTCGTGCTG	0.029 ± 0.0011 relative affinity (strongest site = 1)	0.0758 ± 0.00824 relative affinity (strongest site = 1)
CGACACGTGCTC	0.416 ± 0.00933 relative affinity (strongest site = 1)	0.638 ± 0.0296 relative affinity (strongest site = 1)
